{"source": "paper PMC5540273", "about": "(PLoS ONE, 2017)", "note": "pKd: −log10 of the molar value.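 Also: kd values determined as follow-up on hits from a single-replicate KINOMEscan panel screen.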", "data": [{"system": "TGFBR1", "values": [{"smiles": "c1ccc(-c2n[nH]cc2-c2ccnc3ccccc23)nc1", "note": "[GW271431]", "pKd": 6.96}, {"smiles": "N#Cc1ccc(-c2cc(-c3c[nH]nc3-c3ccccn3)ccn2)cc1", "note": "[GW693028]", "pKd": 6.82}, {"smiles": "O=C(c1ccc(-c2cc(-c3c[nH]nc3-c3ccccn3)ccn2)cc1)N1CCOCC1", "note": "[GW812171]", "pKd": 6.74}]}, {"system": "T1, VPS34", "T1 construct": "gene PIK3C3", "values": [{"smiles": "O=c1cc(N2CCOCC2)nc2n(Cc3cccc4ccccc34)ccn12", "note": "[GSK2333389]", "pKd": 7.22}, {"smiles": "O=c1cc(N2CCOCC2)nc2n(Cc3cccc(F)c3)ccn12", "note": "[GSK2297430]", "pKd": 7.48}, {"smiles": "Cc1cccc(Cn2ccn3c(=O)cc(N4CCOCC4)nc23)c1", "note": "[GSK2297542]", "pKd": 7.12}, {"smiles": "Cc1cn2c(=O)cc(N3CCOCC3)nc2n1Cc1cccc(Cl)c1Cl", "note": "[GSK2334006]", "pKd": 8.66}, {"smiles": "O=c1cc(N2CCOCC2)nc2n(Cc3cccc(Cl)c3Cl)c(C3CC3)nn12", "note": "[GSK2358994]", "pKd": 9.41}, {"smiles": "NS(=O)(=O)c1cccc(-c2ccc3ncc(N4CCOCC4)nc3c2)c1", "note": "[GSK1535721]", "pKd": "< 5.00"}, {"smiles": "O=c1cc(N2CCOCC2)nc2n(Cc3cccc(C(F)(F)F)c3)ccn12", "note": "[GSK2297543]", "pKd": 6.89}, {"smiles": "N#Cc1c(N2CCOCC2)sc(-c2ccn[nH]2)c1-c1ccc(Cl)cc1", "pKd": 7.24}]}, {"system": "VRK2", "values": [{"smiles": "CN(C(=O)c1ccc(-c2cc(-c3c[nH]nc3-c3ccccn3)ccn2)cc1)C1CCOCC1", "note": "[GW810083]", "pKd": "< 5.00"}, {"smiles": "CC(C)(C)n1cnc2c(N)ncnc21", "note": "[SKF-97359]", "pKd": "< 5.00"}, {"smiles": "COc1ccc(Nc2nccc(N3CCC(NC(=O)Nc4cccc(C(C)=O)c4)C3)n2)cc1", "note": "(centres unmarked) [GSK1379731]", "pKd": "< 5.00"}]}]}
